Test results taken from publication PMC7862700, “An all-to-all approach to the identification of sequence-specific readers for epigenetic DNA modifications on cytosine”.

Tests used:
Test in all cases: DAPPL (digital affinity profiling via proximity ligation, sequencing); 10 mM Tris-HCl pH 7.5, 50 mM NaCl, 1 mM DTT, 4% glycerol, room temperature, 30 min; GST-TFs on glutathione beads, 16-mer random dsDNA library, 0.1% formaldehyde crosslink after washing; high values mean tight binding
[1] = target: T1, FEV (Homo sapiens, UniProt Q99581 1-238); settings: protein: recombinant; tags: N-terminal GST; dsDNA, one strand shown
T1 sequence: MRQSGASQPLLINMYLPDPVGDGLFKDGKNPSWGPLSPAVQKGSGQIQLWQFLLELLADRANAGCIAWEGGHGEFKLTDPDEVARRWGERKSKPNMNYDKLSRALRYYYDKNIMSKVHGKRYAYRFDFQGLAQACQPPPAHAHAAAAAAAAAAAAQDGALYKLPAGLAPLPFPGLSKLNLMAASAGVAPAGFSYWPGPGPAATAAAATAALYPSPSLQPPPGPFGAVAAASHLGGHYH
Procedure, shortened: (§1)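 Yeast served to express human transcription factors as GST fusions, which were then captured on glutathione beads and labelled with DNA barcodes. Pooled with a tag-only sample, they were incubated with 200 nmole of a 16-mer random double-stranded DNA library for 30 min at room temperature in Tris/NaCl/DTT/glycerol buffer, washed, crosslinked with 0.1% formaldehyde, ligated by proximity, amplified by PCR and sequenced. Dividing each hexamer's read frequency for a factor by its frequency for the tag-only sample gives the binding signal.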

[2] = target: ETV5 (Homo sapiens, UniProt P41161 1-510); settings: protein: recombinant; tags: N-terminal GST; dsDNA, one strand shown
Procedure, shortened: as §1

[3] = target: HSF1 (Homo sapiens, UniProt Q00613 1-529); settings: protein: recombinant; tags: N-terminal GST; chain copies: 3; dsDNA, one strand shown
Procedure, shortened: as §1

[4] = target: T2, SPIC (Homo sapiens, UniProt Q8N5J4 1-248); settings: protein: recombinant; tags: N-terminal GST; dsDNA, one strand shown
T2 sequence: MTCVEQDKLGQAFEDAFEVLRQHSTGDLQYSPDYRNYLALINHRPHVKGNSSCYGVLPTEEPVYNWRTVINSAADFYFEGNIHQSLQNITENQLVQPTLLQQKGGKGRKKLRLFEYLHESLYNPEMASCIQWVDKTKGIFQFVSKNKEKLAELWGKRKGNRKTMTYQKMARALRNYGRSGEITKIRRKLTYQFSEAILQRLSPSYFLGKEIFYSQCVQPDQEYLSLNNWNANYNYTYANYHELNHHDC
Procedure, shortened: as §1

[5] = target: ELF4 (Homo sapiens, UniProt Q99607 1-663); settings: protein: recombinant; tags: N-terminal GST; dsDNA, one strand shown
Procedure, shortened: as §1

[6] = target: T3, ELK4 (Homo sapiens, UniProt P28324-2 1-405); settings: protein: recombinant; tags: N-terminal GST; dsDNA, one strand shown
T3 sequence: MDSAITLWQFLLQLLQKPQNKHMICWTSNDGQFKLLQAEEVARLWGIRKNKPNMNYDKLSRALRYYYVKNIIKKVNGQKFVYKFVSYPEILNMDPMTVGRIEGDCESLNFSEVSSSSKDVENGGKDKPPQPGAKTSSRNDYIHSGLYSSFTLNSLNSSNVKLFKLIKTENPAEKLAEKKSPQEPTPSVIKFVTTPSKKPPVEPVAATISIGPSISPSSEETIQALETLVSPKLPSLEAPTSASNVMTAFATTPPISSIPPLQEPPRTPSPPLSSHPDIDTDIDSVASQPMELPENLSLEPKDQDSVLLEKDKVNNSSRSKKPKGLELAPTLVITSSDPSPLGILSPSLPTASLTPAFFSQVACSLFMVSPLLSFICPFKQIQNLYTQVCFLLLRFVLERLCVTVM
Procedure, shortened: as §1

[7] = target: T4, ETV2 (Homo sapiens, UniProt O00321 1-342); settings: protein: recombinant; tags: N-terminal GST; dsDNA, one strand shown
T4 sequence: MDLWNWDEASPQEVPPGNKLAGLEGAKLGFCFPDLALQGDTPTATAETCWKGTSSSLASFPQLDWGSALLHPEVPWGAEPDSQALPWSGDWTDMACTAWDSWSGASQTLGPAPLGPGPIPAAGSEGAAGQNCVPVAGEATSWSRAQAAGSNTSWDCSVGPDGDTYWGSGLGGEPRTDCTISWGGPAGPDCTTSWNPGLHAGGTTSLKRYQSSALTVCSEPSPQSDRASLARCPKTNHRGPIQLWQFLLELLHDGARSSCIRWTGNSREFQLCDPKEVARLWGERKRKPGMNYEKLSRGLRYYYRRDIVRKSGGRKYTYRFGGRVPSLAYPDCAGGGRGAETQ
Procedure, shortened: as §1

[8] = target: T5, ELF3 (Homo sapiens, UniProt P78545 1-371); settings: protein: recombinant; tags: N-terminal GST; dsDNA, one strand shown
T5 sequence: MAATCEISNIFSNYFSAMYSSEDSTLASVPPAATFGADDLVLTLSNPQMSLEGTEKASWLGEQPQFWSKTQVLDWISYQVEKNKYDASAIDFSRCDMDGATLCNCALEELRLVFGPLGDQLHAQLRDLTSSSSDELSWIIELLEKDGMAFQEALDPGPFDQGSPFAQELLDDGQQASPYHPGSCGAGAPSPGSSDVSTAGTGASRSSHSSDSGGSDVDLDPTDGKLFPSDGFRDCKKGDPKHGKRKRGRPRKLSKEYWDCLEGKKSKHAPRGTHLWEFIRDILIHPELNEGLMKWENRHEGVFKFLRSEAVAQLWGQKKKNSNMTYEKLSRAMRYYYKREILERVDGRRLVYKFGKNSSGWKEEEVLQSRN
Procedure, shortened: as §1

[9] = target: ETV1 (Homo sapiens, UniProt P50549 1-477); settings: protein: recombinant; tags: N-terminal GST; dsDNA, one strand shown
Procedure, shortened: as §1

[10] = target: T6, ERF (Homo sapiens, UniProt P50548 1-548); settings: protein: recombinant; tags: N-terminal GST; dsDNA, one strand shown
T6 sequence: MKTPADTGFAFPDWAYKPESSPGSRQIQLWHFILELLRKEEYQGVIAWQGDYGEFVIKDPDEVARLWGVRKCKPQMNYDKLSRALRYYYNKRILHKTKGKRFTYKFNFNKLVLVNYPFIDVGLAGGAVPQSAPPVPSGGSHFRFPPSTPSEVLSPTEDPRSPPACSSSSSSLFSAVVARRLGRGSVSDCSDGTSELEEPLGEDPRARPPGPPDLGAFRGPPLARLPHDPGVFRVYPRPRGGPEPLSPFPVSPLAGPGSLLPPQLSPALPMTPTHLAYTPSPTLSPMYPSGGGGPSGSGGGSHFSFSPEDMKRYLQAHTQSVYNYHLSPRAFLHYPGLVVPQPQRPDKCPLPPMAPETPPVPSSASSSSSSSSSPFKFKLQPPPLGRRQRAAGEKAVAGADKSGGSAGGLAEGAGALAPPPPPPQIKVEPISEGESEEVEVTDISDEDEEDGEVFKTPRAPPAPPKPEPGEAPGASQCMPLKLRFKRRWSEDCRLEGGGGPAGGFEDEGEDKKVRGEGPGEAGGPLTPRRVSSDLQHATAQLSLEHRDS
Procedure, shortened: as §1

[11] = target: T7, ETV3L (Homo sapiens, UniProt Q6ZN32 1-361); settings: protein: recombinant; tags: N-terminal GST; dsDNA, one strand shown
T7 sequence: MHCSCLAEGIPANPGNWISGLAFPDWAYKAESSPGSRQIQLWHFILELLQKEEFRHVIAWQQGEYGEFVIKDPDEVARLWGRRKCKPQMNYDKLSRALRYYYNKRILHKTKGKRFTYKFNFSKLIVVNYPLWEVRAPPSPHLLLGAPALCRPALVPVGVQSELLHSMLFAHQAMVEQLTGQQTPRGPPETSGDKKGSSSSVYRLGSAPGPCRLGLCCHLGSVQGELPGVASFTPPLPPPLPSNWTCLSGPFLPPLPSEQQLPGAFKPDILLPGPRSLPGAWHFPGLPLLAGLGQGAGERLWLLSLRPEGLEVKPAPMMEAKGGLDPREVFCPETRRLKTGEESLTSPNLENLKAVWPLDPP
Procedure, shortened: as §1

[12] = target: T8, ETS2 (Homo sapiens, UniProt P15036 1-469); settings: protein: recombinant; tags: N-terminal GST; dsDNA, one strand shown
T8 sequence: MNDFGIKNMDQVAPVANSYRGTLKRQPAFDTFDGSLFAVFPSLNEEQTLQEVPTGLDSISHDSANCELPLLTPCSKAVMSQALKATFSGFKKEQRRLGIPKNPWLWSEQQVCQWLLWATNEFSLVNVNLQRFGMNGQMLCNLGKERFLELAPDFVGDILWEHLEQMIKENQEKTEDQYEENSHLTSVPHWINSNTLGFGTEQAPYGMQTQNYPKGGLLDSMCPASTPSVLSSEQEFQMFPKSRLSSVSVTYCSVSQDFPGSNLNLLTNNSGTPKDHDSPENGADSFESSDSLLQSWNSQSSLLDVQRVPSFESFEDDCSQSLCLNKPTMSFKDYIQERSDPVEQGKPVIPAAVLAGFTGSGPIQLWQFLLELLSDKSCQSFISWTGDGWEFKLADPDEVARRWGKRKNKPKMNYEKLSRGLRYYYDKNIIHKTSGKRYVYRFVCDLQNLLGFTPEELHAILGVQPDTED
Procedure, shortened: as §1

[13] = target: T9, SPDEF (Homo sapiens, UniProt O95238 1-335); settings: protein: recombinant; tags: N-terminal GST; dsDNA, one strand shown
T9 sequence: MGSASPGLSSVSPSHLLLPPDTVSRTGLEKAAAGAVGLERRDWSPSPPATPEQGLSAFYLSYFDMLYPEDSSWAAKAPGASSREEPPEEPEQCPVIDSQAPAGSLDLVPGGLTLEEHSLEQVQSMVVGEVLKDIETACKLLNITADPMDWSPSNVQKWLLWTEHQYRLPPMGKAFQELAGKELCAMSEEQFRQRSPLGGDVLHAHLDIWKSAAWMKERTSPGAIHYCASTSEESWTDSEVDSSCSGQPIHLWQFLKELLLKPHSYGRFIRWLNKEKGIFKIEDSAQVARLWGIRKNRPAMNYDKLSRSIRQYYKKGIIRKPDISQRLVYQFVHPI
Procedure, shortened: as §1

[14] = target: T10, ETV7 (Homo sapiens, UniProt Q9Y603 1-341); settings: protein: recombinant; tags: N-terminal GST; dsDNA, one strand shown
T10 sequence: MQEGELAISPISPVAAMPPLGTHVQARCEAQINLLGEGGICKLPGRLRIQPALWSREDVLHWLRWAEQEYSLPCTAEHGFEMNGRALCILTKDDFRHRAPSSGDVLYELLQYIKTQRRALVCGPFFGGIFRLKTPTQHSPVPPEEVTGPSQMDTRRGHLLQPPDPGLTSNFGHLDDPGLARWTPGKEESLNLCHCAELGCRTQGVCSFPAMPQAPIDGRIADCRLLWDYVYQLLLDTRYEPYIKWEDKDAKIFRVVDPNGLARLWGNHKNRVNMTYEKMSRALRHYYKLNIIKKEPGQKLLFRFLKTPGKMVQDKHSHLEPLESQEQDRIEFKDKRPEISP
Procedure, shortened: as §1

[15] = target: T11, ELF5 (Homo sapiens, UniProt Q9UKW6-2 1-255); settings: protein: recombinant; tags: N-terminal GST; dsDNA, one strand shown
T11 sequence: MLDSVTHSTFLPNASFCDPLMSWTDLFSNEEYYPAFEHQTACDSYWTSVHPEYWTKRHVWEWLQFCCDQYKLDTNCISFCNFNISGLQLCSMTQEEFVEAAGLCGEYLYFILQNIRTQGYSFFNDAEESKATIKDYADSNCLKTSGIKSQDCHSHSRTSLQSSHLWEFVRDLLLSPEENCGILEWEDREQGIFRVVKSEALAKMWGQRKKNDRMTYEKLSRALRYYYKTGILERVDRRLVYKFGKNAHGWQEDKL
Procedure, shortened: as §1

[16] = target: T12, ETV3 (Homo sapiens, UniProt P41162-2 1-143); settings: protein: recombinant; tags: N-terminal GST; dsDNA, one strand shown
T12 sequence: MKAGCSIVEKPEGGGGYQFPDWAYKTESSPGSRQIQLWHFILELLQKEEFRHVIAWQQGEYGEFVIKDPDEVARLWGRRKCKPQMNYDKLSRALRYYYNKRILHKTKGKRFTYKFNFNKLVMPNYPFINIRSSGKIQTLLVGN
Procedure, shortened: as §1

[17] = target: ETV6 (Homo sapiens, UniProt P41212 1-452); settings: protein: recombinant; tags: N-terminal GST; dsDNA, one strand shown
Procedure, shortened: as §1

Chain of ETV6 (P41212 whole entry): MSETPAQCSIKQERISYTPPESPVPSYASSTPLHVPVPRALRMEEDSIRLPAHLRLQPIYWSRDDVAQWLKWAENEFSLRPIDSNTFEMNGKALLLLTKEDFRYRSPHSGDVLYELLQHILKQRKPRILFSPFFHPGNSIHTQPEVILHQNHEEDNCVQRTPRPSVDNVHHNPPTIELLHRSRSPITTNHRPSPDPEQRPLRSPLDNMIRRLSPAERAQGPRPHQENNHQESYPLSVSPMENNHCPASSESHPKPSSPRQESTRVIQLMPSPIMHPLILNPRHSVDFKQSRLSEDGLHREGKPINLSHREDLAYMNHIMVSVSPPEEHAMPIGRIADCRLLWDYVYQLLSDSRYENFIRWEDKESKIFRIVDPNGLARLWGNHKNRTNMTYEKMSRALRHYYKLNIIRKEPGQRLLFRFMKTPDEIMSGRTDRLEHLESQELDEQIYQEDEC
Chain of ETV1 (P50549 whole entry): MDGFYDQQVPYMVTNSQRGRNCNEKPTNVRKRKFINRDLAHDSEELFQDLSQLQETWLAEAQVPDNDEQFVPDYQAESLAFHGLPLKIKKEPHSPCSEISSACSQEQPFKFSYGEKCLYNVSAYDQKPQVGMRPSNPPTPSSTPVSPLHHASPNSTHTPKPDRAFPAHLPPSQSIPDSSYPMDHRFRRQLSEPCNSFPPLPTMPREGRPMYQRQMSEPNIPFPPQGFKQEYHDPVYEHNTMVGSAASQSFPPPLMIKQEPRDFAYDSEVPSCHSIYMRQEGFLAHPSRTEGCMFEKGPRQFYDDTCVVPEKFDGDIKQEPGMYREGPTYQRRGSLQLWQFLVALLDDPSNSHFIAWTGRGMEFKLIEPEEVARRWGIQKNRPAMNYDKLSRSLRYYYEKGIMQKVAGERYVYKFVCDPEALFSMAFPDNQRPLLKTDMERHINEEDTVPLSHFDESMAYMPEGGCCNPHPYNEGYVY
Chain of HSF1 (Q00613 whole entry): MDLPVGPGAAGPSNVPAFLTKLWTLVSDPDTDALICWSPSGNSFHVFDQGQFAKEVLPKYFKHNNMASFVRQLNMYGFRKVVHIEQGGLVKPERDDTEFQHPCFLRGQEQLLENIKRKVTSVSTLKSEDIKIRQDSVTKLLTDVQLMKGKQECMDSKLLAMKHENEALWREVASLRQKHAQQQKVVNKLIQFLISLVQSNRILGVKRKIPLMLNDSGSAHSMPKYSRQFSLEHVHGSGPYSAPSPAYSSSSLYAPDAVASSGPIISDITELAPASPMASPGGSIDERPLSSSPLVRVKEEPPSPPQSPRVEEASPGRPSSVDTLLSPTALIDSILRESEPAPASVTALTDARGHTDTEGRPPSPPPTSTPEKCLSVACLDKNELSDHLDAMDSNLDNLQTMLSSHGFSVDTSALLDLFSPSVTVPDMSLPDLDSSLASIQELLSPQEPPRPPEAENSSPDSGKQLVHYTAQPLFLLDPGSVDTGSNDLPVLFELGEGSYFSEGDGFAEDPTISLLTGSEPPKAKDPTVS
Chain of ETV5 (P41161 whole entry): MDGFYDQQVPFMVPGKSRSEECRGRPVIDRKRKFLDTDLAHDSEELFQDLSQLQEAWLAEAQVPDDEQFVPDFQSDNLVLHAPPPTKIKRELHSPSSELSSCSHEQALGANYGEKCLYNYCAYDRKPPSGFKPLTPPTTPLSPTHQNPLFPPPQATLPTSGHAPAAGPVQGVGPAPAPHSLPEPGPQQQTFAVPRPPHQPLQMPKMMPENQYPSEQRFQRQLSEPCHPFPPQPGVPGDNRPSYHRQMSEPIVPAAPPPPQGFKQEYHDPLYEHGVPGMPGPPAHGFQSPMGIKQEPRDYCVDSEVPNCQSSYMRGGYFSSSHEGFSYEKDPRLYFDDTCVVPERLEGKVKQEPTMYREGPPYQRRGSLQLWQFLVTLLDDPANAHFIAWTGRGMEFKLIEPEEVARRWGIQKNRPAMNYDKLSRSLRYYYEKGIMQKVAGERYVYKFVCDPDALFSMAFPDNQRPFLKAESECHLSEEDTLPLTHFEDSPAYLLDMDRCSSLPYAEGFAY
Chain of ELF4 (Q99607 whole entry): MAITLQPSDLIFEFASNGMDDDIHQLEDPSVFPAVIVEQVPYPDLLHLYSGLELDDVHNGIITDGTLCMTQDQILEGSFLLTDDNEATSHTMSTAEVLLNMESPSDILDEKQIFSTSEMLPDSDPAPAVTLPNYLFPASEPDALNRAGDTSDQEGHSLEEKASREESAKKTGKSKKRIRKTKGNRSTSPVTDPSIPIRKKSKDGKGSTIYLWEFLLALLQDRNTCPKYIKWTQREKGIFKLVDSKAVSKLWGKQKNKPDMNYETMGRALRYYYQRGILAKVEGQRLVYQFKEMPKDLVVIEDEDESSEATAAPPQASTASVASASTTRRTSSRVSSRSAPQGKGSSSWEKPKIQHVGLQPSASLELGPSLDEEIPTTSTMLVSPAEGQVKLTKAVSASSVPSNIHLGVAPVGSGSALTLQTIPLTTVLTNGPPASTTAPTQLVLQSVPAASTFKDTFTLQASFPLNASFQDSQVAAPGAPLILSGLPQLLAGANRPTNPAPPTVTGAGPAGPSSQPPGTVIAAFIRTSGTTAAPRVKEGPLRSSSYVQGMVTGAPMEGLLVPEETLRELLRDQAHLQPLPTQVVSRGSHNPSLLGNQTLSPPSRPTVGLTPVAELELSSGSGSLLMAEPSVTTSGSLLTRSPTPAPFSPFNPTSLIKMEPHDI

Sequence | binding signal [1] | binding signal [2] | binding signal [3] | binding signal [4] | binding signal [5] | binding signal [6] | binding signal [7] | binding signal [8] | binding signal [9] | binding signal [10] | binding signal [11] | binding signal [12] | binding signal [13] | binding signal [14] | binding signal [15] | binding signal [16] | binding signal [17]
TGTACA | 1.24 fold enrichment (6-mer frequency, TF over GST control) | 1.17 fold enrichment (6-mer frequency, TF over GST control) | 1.01 fold enrichment (6-mer frequency, TF over GST control) | 1.45 fold enrichment (6-mer frequency, TF over GST control) | 1.36 fold enrichment (6-mer frequency, TF over GST control) | 1.17 fold enrichment (6-mer frequency, TF over GST control) | 1.19 fold enrichment (6-mer frequency, TF over GST control) | 1.01 fold enrichment (6-mer frequency, TF over GST control) | 1.15 fold enrichment (6-mer frequency, TF over GST control) | 1.28 fold enrichment (6-mer frequency, TF over GST control) | 1.23 fold enrichment (6-mer frequency, TF over GST control) | 1.24 fold enrichment (6-mer frequency, TF over GST control) | 1.67 fold enrichment (6-mer frequency, TF over GST control) | 1.36 fold enrichment (6-mer frequency, TF over GST control) | 1.12 fold enrichment (6-mer frequency, TF over GST control) | 1.17 fold enrichment (6-mer frequency, TF over GST control) | 1.29 fold enrichment (6-mer frequency, TF over GST control)
CTCGCC | 1.21 fold enrichment (6-mer frequency, TF over GST control) | 1.23 fold enrichment (6-mer frequency, TF over GST control) | 1.06 fold enrichment (6-mer frequency, TF over GST control) | 1.2 fold enrichment (6-mer frequency, TF over GST control) | 1.29 fold enrichment (6-mer frequency, TF over GST control) | 1.31 fold enrichment (6-mer frequency, TF over GST control) | 1.32 fold enrichment (6-mer frequency, TF over GST control) | 1.43 fold enrichment (6-mer frequency, TF over GST control) | 1.26 fold enrichment (6-mer frequency, TF over GST control) | 1.4 fold enrichment (6-mer frequency, TF over GST control) | 1.2 fold enrichment (6-mer frequency, TF over GST control) | 1.25 fold enrichment (6-mer frequency, TF over GST control) | 1.07 fold enrichment (6-mer frequency, TF over GST control) | 1.16 fold enrichment (6-mer frequency, TF over GST control) | 1.26 fold enrichment (6-mer frequency, TF over GST control) | 1.2 fold enrichment (6-mer frequency, TF over GST control) | 1.29 fold enrichment (6-mer frequency, TF over GST control)
